A selection: hits, their analogues and other compounds. The true share with any hit is near 2.8%.
AHR activator = activators of human aryl hydrocarbon receptor. activation, % at 5 µM. hit rate 2.5% among 320,000. AID 2796. P35869. AHR-responsive luciferase reporter cells, luminescence; in the data active means activation above about 47%;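 further: 0% = vehicle wells and 100% = reference agonist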
Platelet DG rel = platelet dense granule release activity | human platelet-rich plasma, SFLLRN dense granule ATP release, luminescence | inhibition, %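 (compounds screened at 7.5 µM in platelet-rich plasma)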 | hit rate 0.22% among 300,000;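 active means mean replicate score, as percent of positive control, at or above 50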
PolyA inhibitor = inhibitors of polyadenylation in S. cerevisiae | S. cerevisiae SKY197-pL101 polyadenylation reporter, beta-gal luminescence; efflux-impaired pdr1/pdr3 knockout yeast; score 100 = 6 SD above DMSO | activity score, % at 12 µM | hit rate 0.02% among 300,000;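 active means lowest replicate activity score at least 50, where 100 means six control SD above control mean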;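 further: yeast exposed to compound for 9 h at 30 °C; higher score means more reporter readthrough which indicates perturbed polyadenylation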
HIF activator = HIF pathway transcriptional activation; U2OS HRE-luciferase reporter, luminescence; normalized: DMSO 0%, desferrioxamine 100%; activation, % at 7.5 µM (by protocol); hit rate 0.32% among 300,000; AID 1910;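 active means mean activation of at least 10% of the iron chelator positive control signal, with at least half of replicates also reaching 10%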
pCIP destab = lowers stability of the mouse p/CIP coactivator protein; F442A p/CIP-EGFP cells, EGFP fluorescence, 16 h; decrease of EGFP signal, % at 10 µM; hit rate 0.01% among 290,000; AID 1984;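 active means EGFP signal decrease of at least 30% at 10 µM or well 3 SD below plate mean, unless failing retest; inactive means the rest, including hits failing retest or dose response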
* hit, by the source's call; nt = no result given.

SMILES	AHR activator	Platelet DG rel	PolyA inhibitor	HIF activator	pCIP destab
Cc1cc(C)cc(NC(=S)Nc2cccc3ccccc23)c1	68.8*	3.1	-6.5	0.1	-20.7
COc1ccccc1/C(O)=C(\C#N)c1nc2ccccc2[nH]1	48.2*	2.3	2.0	0.0	4.4
CCc1noc(N)c1C(=O)Nc1ccc(Cl)cc1	76.2*	-0.6	14.6	0.1	9.7
O=[N+]([O-])c1ccc2[nH]nc(-c3ccccc3)c2c1	-1.1	-8.0	-18.5	0.0	-1.0
O=C(COc1ccccc1)Nc1nc(-c2ccncc2)cs1	6.0	-9.9	-7.3	-0.4	-4.3
COc1ccc(/C=N/Nc2ncccc2[N+](=O)[O-])c(OC)c1	0.8	78.8*	-12.5	-0.4	-2.0
Cc1ccc(C)n1-c1nccc(-c2cccs2)n1	35.6	1.1	0.7	0.5	-16.4
Cc1ccccc1NC(=O)CSc1nnc2ccc(-c3cccnc3)nn12	22.1	0.3	6.1	-0.6	nt
COc1ccc(NC(=O)c2oc3ccccc3c2C)cn1	50.7*	2.4	-27.8	2.1	-10.3
CC(C)n1nnnc1SCC(=O)Nc1ccc2c(c1)OCO2	56.0*	1.0	13.0	1.2	13.1
O=C(Nc1cccc(-c2cn3cccnc3n2)c1)c1ccco1	32.6	4.7	2.7	0.1	-8.6
CC(NC(=O)c1ccc(Br)cc1Br)c1ccccc1 (stereo unspecified)	0.1	-4.3	62.4*	0.3	3.2
CCN(CC)C(=O)c1cc(-c2ccc3c(c2)OCO3)on1	73.0*	4.5	-2.9	-3.0	-2.2
Nc1cc(-c2nc3ncccc3o2)ccc1Cl	59.0*	-1.0	6.0	nt	3.4
Cc1ccsc1/C=N/Nc1nc(=O)[nH]nc1C	2.6	50.7*	-20.5	0.6	12.8
COc1ccc(C2SCC(=O)N2CC23CC4CC(CC(C4)C2)C3)cc1 (stereo unspecified)	-2.5	-0.1	-16.4	0.3	-12.8
C=CCOc1ccc(C(c2c(O)nc(SC)[nH]c2=O)c2c(O)nc(SC)[nH]c2=O)cc1	-2.8	2.9	-7.9	-0.6	nt
COc1cccc(/C=N/NC(=O)c2ccc([N+](=O)[O-])cc2Cl)c1O	5.6	-5.5	6.5	10.8*	-10.2
COC(=O)c1cc(NC(=O)CSC2=NCCS2)cc(C(=O)OC)c1	1.8	0.0	0.7	-1.4	2.0
COC(=O)c1ccc(NC(=O)C(=O)c2cccn2C)cc1	9.7	73.2*	11.1	-2.7	-8.5
CCOC(=O)N/N=C\c1ccc(OC(=O)c2ccco2)cc1	2.1	-1.4	-2.6	0.2	-3.9
Cc1cc(C)n(-c2nc3ccccc3c(=O)n2OCc2ccc(F)cc2)n1	53.8*	3.7	-10.9	2.4	-3.7
COc1ccc(/C(C)=N/Nc2nc3ccccc3n3cnnc23)cc1OC	61.1*	-2.0	-8.9	0.5	-15.9
O=C(NNc1nc2cc3c(cc2s1)OCO3)c1ccccc1	61.3*	-20.1	-6.3	1.4	-11.5
CN(C)/C=C/C(=O)c1cnc(-c2ccccn2)s1	2.2	-0.2	8.8	-0.9	-5.6
SMILES	AHR activator	Platelet DG rel	PolyA inhibitor	HIF activator	pCIP destab
CCOc1ccc2nc(NCCNC(=O)C(C)C)c(C)cc2c1	47.7*	1.0	5.4	1.0	-11.4
CCOC(=O)c1c(NC(=O)CN2C(=O)NC3(CCC(C)CC3)C2=O)sc(C)c1-c1ccc(C)cc1 (stereo unspecified)	3.7	0.8	-1.1	39.0*	-2.9
Cc1cccc(C)c1NC(=O)CNC(=O)C(C)NC(C)c1ccccc1Br (stereo unspecified)	-1.0	nt	nt	nt	nt
CCOC(=O)c1c(S(=O)(=O)N2CCCCCC2)c(C)n(C)c1C	0.5	2.2	-6.6	0.6	12.9
CC(C)(C)C(=O)NC(NC(=S)Nc1sc2c(c1C#N)CCCC2)C(Cl)(Cl)Cl (stereo unspecified)	4.6	-0.9	9.6	-0.3	-17.9
O=C(Nc1cccc(C(=O)O)c1)/C(=C/c1ccc([N+](=O)[O-])cc1)NC(=O)c1ccccc1	1.6	4.0	7.0	-0.8	-7.5
Cc1nc2ccccc2c(=O)n1/N=C/c1ccc2ccccc2c1O	24.3	-3.7	-11.2	10.8*	5.7
COc1cccc(OC)c1C(=O)Nc1nc2cc3c(cc2s1)OCO3	54.2*	-9.4	-8.9	-0.2	0.6
C=CCNC(=S)Nc1cccc2ccccc12	3.8	-0.5	2.0	0.0	-10.1
C/C(=N\NC(=S)Nc1cccc(C)c1)c1cc2ccccc2o1	48.5*	-4.3	-11.4	-0.1	-2.3
Cc1ccc(C(=O)NCCCNC(=O)c2ccco2)cc1	-2.0	-10.1	-4.0	0.0	-6.4
COc1cccc(NC(=O)CN(C)CC(=O)Nc2ccc(C)c([N+](=O)[O-])c2)c1	0.7	10.4	2.0	2.6	-16.0
Cc1cc(C)n(-c2nc3ccccc3c(=O)n2OCC(=O)OCc2ccccc2)n1	nt	13.3	-5.4	0.8	-2.0
Cc1ccc(/C=N/NC(=O)c2cc3c(ccc4ccccc43)o2)o1	nt	0.9	40.8	0.1	1.3
CC(=O)c1c(C)[nH]c(C(=O)CSc2nnc(C)s2)c1C	67.7*	0.6	14.7	2.0	-14.5
COc1ccc(Cl)cc1Nc1nc(-c2sc(NC(=O)CC(C)C)nc2C)cs1	37.6	2.7	2.1	-0.8	0.3
Cc1ccc(C(=O)N/C(=C\c2cccs2)C(=O)NCCCN2CCOCC2)cc1	-3.0	-2.5	8.1	0.4	-11.6
CC12CN(C(=S)Nc3ccccc3)CC(C)(CN(C(=S)Nc3ccccc3)C1)C2=O	-0.9	-1.4	3.0	-0.3	10.0
Cc1ccc2c(c1)/C(=C/c1ccccc1C)C(=O)N2	57.0*	-9.8	-3.5	-1.5	-9.3
CCNC(=S)Nc1ccc(OCc2nc3ccccc3s2)cc1	43.6	-2.0	-25.4	7.0	-6.0
CCCn1c(NC(=O)c2ccc(C)cc2)nc2ccccc21	48.6*	-3.4	-13.4	2.9	12.1
Fc1ccc(NC(=S)Nc2cccc3cnccc23)cc1	10.6	-5.8	19.0	0.5	20.7
CCOc1cccc(C(=O)Nc2cccc(C(=O)NCC(C)C)c2)c1	71.1*	16.1	1.3	0.3	6.0
COc1cc2c(C)nc3onc(-c4ccccc4)c3c2cc1OC	71.2*	0.6	-30.3	-0.8	-5.7
COc1ccc(N2CCN(c3ccc(N4C(=O)CC(C)C4=O)cc3[N+](=O)[O-])CC2)cc1 (stereo unspecified)	-0.1	2.6	-8.2	66.0*	-1.4
N#Cc1ccc(OCC(=O)NNC(=S)NC2CCCCC2)cc1	1.1	nt	nt	nt	nt
Cc1ccc(/C=C/c2nc3ccccc3s2)s1	12.2	14.9	-5.6	-5.7	0.1
CCOc1ccc2nc(N/C(N)=N/C(=S)Nc3ccc(OC)cc3)nc(C)c2c1	63.5*	4.5	0.6	0.1	-6.6
Cc1nnc(C)n1/N=C/c1ccc(O)cc1	-3.8	0.4	12.2	-0.2	-4.1
CCOC(=O)c1c(C)n(C)c2ccc(OC)c([N+](=O)[O-])c12	55.5*	3.3	-8.6	-0.3	-41.2

Screening results from PubChem BioAssay.
